According to PubChem BioAssay (NCI):
Several values for one entry are separate records, joined by “and”; a condition that tells them apart may be missing. Equal entries are not always repeated. This is part of a sample that, as a whole, favours compounds with a hit. Of some 83,000 tested, about 20% had one in any assay.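 How to read the values: 0–100, growth inhibition (40 = 60% inhibited); 0, no net growth; -100 to 0, cell death (-40 = 40% of starting cells died; -100 = all dead).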 Where a structure was tested more than once in an assay, its records may differ in their call. Activity calls are given as the source filed them. Rule for the calls: active = growth percent below 10; inactive = the rest.

Key:
Test in all cases: NCI-60 one-dose screen, 48 h (100 = growth as untreated, 0 = no growth, -100 = all killed)
Conditions in all cases: 10 µM unless noted
[1] = test system: DU-145 prostate
[2] = test system: K-562 leukemia
[3] = test system: MALME-3M melanoma
[4] = test system: MDA-MB-231 breast
[5] = test system: RXF 393 renal
[6] = test system: SF-268 CNS
[7] = test system: SF-295 CNS
[8] = test system: SF-539 CNS
[9] = test system: UACC-257 melanoma
[10] = test system: M14 melanoma

Measured: growth

CCNC(=O)Nc1ccc(-c2nc3c(c(N4CCOC[C@@H]4C)n2)CCN(C2COC2)C3)cc1
18.4% (inactive) and -25.6% (active): [7]
33.2% (inactive) and -21.9% (active): [8]
37.3% (inactive) and 8.1% (active): [10]
36.7% (inactive) and -27% (active): [9]
inactive: [1] 49.7% and 19.4% | [2] 61.6% and 17.2% | [4] 44.5% and 23.2% | [6] 54.3% and 17.6%
active: [3] -9.78% and -10.6% | [5] 3.76% and -28.4%

CCN(CC)CCNc1ccc(C)c2sc3ccccc3c(=O)c12 (tested in a mixture with another compound)
active: [9] -52.9% and -51.9% | [10] -50.9% and -40.5%
-9.22% (active) and 16.4% (inactive): [5]
inactive: [1] 36% and 39.4% | [3] 30.9% and 48.2% | [4] 18.3% and 24.8% | [6] 36.2% and 24.3% | [7] 35.4% and 40.9% | [8] 38.6% and 32%
0.322% (active) and 13.3% (inactive): [2]

Cc1cccc(/C=C\C(=O)c2ccccc2)c1
67% (inactive) and 3.91% (active): [2]
inactive: [1] 99.9% and 104% | [3] 91.5% | [4] 94% and 110% | [5] 118% and 96.8% | [6] 105% and 99.5% | [7] 116% and 95.7% | [8] 112% and 108% | [9] 102% and 109% | [10] 98.5%

Oc1ccc(/C=C/c2ccccc2)cc1
inactive: [1] 50.9% and 58.4% | [2] 64.7% and 58.4% | [3] 97.9% and 71.7% | [4] 57.4% and 47.1% | [5] 75.9% and 91% | [6] 53.7% and 62.5% | [7] 82.8% and 81% | [8] 79.6% and 68.7% | [9] 100% and 87.9% | [10] 68% and 73.4%

O=C(Nc1ccc(Cl)cc1)c1cc2ccccc2cc1O
10.2% (inactive) and 3.7% (active): [7]
55% (inactive) and 7.47% (active): [10]
53.6% (inactive) and -17% (active): [5]
inactive: [1] 29.6% and 10% | [3] 29.4% and 17% | [4] 52.7% and 41.7% | [6] 53.6% and 24.9% | [8] 22.7% and 12.5% | [9] 20.7%
14.1% (inactive) and 7.46% (active): [2]

Nc1cc2c(cc1N)-c1ccccc1C2
inactive: [1] 104% and 106% | [2] 79.4% and 87% | [3] 76.5% and 103% | [4] 64.7% and 97% | [5] 88.2% and 96.4% | [6] 86.8% and 92.6% | [7] 156% and 98.8% | [8] 74.9% and 92.5% | [9] 101% and 98.1% | [10] 97.1% and 109%

COc1ccc2c(=O)cc(-c3ccccc3)[nH]c2c1
active: [2] 9.54% and -12.9% | [5] 7.41% | [7] -8.08% and 2.52% | [8] -5.99% and -23.9% | [10] 4.76% and 0.39%
inactive: [1] 15% and 19.1% | [3] 40.7% and 47.9% | [4] 29.9% and 29.1% | [6] 45.3% and 43.1% | [9] 65.2% and 30.5%

Cc1n[nH]c(=O)n(/N=C\c2c[nH]c3ccccc23)c1=O
inactive: [1] 118% | [2] 93.7% | [3] 97% | [4] 123% | [5] 96.3% | [6] 99.6% | [7] 102% | [8] 104% | [9] 104% | [10] 121%

O=[N+]([O-])c1ccc2nc3c4ccccc4c4ccccc4c3nc2c1
inactive: [1] 100% | [2] 67.4% | [3] 98.6% | [4] 70.2% | [5] 96% | [6] 78% | [7] 107% | [8] 91% | [9] 82.5% | [10] 90.3%

CC(=O)Oc1cc(C(=O)O)cc(OC(C)=O)c1OC(C)=O
inactive: [1] 118% and 113% | [2] 108% | [3] 115% and 96.5% | [4] 94% and 97.3% | [5] 99.5% and 122% | [6] 107% and 102% | [7] 107% and 102% | [8] 121% and 104% | [9] 95.3% and 90.7% | [10] 105% and 99%

O=[N+]([O-])c1ccccc1/C=N\Nc1ccccc1
inactive: [1] 97.7% and 103% | [2] 37.9% and 40.2% | [3] 98.7% and 116% | [4] 74.1% and 65% | [5] 110% and 105% | [6] 78.5% and 89.5% | [7] 102% and 76.9% | [8] 88.1% and 106% | [9] 94.3% and 103% | [10] 50.1% and 70.9%

O=C(Nc1ccc([N+](=O)[O-])cc1Cl)c1cc(Cl)ccc1O
5.52% (active) and 16.4% (inactive): [6]
3.36% (active) and 12.4% (inactive): [2]
3.92% (active) and 17.7% (inactive): [1]
active: [3] -8.09% and -27.3% | [4] -43.3% and -31.2% | [5] -27.4% and -21.6% | [7] -56.8% and -57.8% | [8] -16.5% and 4.67% | [9] -34.2% and 3.09% | [10] -24.1% and -34.4%

COc1ccc(S(=O)(=O)N2CCOCC2)cc1NC(=O)c1[nH]c(C)c2c1CCCCC2=O
inactive: [1] 107% and 81.5% | [2] 105% and 46.1% | [3] 103% and 53.9% | [4] 110% and 44.6% | [5] 109% and 37.7% | [6] 98.5% and 72.1% | [7] 100% and 60.7% | [8] 95.4% and 43.6% | [9] 101% and 58.7% | [10] 109% and 102%

CC1(C)[C@@H](OC(=O)CCC(=O)O)CC[C@]2(C)[C@H]3C(=O)C=C4[C@@H]5C[C@@](C)(C(=O)O)CC[C@]5(C)CC[C@@]4(C)[C@]3(C)CC[C@@H]12
101% (inactive) and -1.77% (active): [1]
99.2% (inactive) and -46.5% (active): [9]
99.9% (inactive) and -73% (active): [8]
110% (inactive) and -5.44% (active): [4]
96.1% (inactive) and -27% (active): [6]
108% (inactive) and -65.4% (active): [3]
103% (inactive) and -12.8% (active): [10]
92.3% (inactive) and 5.05% (active): [2]
125% (inactive) and -88.8% (active): [5]
106% (inactive) and -51.1% (active): [7]

Cc1cc(O)c(C(C)C)cc1N
inactive: [1] 115% and 116% | [2] 113% and 101% | [3] 113% and 112% | [4] 103% and 92.3% | [5] 119% and 115% | [6] 102% and 120% | [7] 104% and 99% | [8] 101% and 95.6% | [9] 107% and 111% | [10] 108% and 112%
